# Source: PMC8384837, “Expanding the binding specificity for RNA recognition by a PUF domain”
# Columns and labels:
# Experiment in all cases: yeast three-hybrid, YBZ-1, SC-Leu-His + 0.5 mM 3-AT, 4 days
# Conditions in all cases: tags: N-Gal4 AD-HA kept; label: inside an RPR1-promoter hybrid RNA with tandem MS2 sites; ssRNA
# PUM1 PUF domain R5-DKQ = PUM1 PUF domain R5-DKQ (Homo sapiens, UniProt Q14671 828-1176, C1007D;R1008K)
# Method in brief: (§1)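 The interaction score is the logarithmic change in variant frequency from input to selection. It uses log2, with a pseudocount of 1 for absent variants, and frequencies came from PCR-amplified, Illumina-sequenced repeat regions. The libraries were Pumilio-1 PUF domains randomized at the three base-contacting residues per repeat, co-expressed with matching RNA elements in strain YBZ-1 (LexA–MS2 coat fusion, HIS3 reporter). Plating lasted four days on SC-Leu (input) or SC-Leu-His + 0.5 mM 3-AT (selection).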
# PUM1 PUF domain R5-FRC = PUM1 PUF domain R5-FRC (Homo sapiens, UniProt Q14671 828-1176, C1007F;Q1011C)
# Method in brief: as §1
# PUM1 PUF domain R5-KQD = PUM1 PUF domain R5-KQD (Homo sapiens, UniProt Q14671 828-1176, C1007K;R1008Q;Q1011D)
# Method in brief: as §1
# PUM1 PUF domain R1-SPR = PUM1 PUF domain R1-SPR (Homo sapiens, UniProt Q14671 828-1176, R864P;Q867R)
# Method in brief: as §1
# PUM1 PUF domain R1-RVT = PUM1 PUF domain R1-RVT (Homo sapiens, UniProt Q14671 828-1176, S863R;R864V;Q867T)
# Method in brief: as §1
# PUM1 PUF domain R4-GNC = PUM1 PUF domain R4-GNC (Homo sapiens, UniProt Q14671 828-1176, N971G;H972N;Q975C)
# Method in brief: as §1
# PUM1 PUF domain R8-PWH = PUM1 PUF domain R8-PWH (Homo sapiens, UniProt Q14671 828-1176, N1122P;Y1123W;Q1126H)
# Method in brief: as §1
# PUM1 PUF domain R3-LFG = PUM1 PUF domain R3-LFG (Homo sapiens, UniProt Q14671 828-1176, C935L;R936F;Q939G)
# Method in brief: as §1
# PUM1 PUF domain R1-KNS = PUM1 PUF domain R1-KNS (Homo sapiens, UniProt Q14671 828-1176, S863K;R864N;Q867S)
# Method in brief: as §1
# PUM1 PUF domain R7-EHG = PUM1 PUF domain R7-EHG (Homo sapiens, UniProt Q14671 828-1176, S1079E;N1080H;E1083G)
# Method in brief: as §1
sequence,measurement,setting,value
GGCUAGAACUAGUGGAUCCCCCGGCGCCCGGCGGCUCGAGCCCGGGUAAGUGUCAAUAGUCUGCAUGCCGCCGGGCGCCAUGCCUGCAGGUCGACUCUAGAAAACAUG,binding signal,PUM1 PUF domain R5-DKQ,5.31 log2 enrichment (interaction score)
same,binding signal,PUM1 PUF domain R5-FRC,3.83 log2 enrichment (interaction score)
same,binding signal,PUM1 PUF domain R5-KQD,2.75 log2 enrichment (interaction score)
GGCUAGAACUAGUGGAUCCCCCGGCGCCCGGCGGCUCGAGCCCGGGUAAGUGUAAAUCGUCUGCAUGCCGCCGGGCGCCAUGCCUGCAGGUCGACUCUAGAAAACAUG,binding signal,PUM1 PUF domain R1-SPR,2.62 log2 enrichment (interaction score)
same,binding signal,PUM1 PUF domain R1-RVT,5.15 log2 enrichment (interaction score)
GGCUAGAACUAGUGGAUCCCCCGGCGCCCGGCGGCUCGAGCCCGGGUAAGUGUACAUAGUCUGCAUGCCGCCGGGCGCCAUGCCUGCAGGUCGACUCUAGAAAACAUG,binding signal,PUM1 PUF domain R4-GNC,3.28 log2 enrichment (interaction score)
GGCUAGAACUAGUGGAUCCCCCGGCGCCCGGCGGCUCGAGCCCGGGUAAGUGUAAAUAGUCUGCAUGCCGCCGGGCGCCAUGCCUGCAGGUCGACUCUAGAAAACAUG,binding signal,PUM1 PUF domain R8-PWH,2.69 log2 enrichment (interaction score)
same,binding signal,PUM1 PUF domain R4-GNC,1.09 log2 enrichment (interaction score)
same,binding signal,PUM1 PUF domain R3-LFG,1.41 log2 enrichment (interaction score)
GGCUAGAACUAGUGGAUCCCCCGGCGCCCGGCGGCUCGAGCCCGGGUAAGUGUAAGUAGUCUGCAUGCCGCCGGGCGCCAUGCCUGCAGGUCGACUCUAGAAAACAUG,binding signal,PUM1 PUF domain R3-LFG,4.75 log2 enrichment (interaction score)
GGCUAGAACUAGUGGAUCCCCCGGCGCCCGGCGGCUCGAGCCCGGGUAAGUGUAAUUAGUCUGCAUGCCGCCGGGCGCCAUGCCUGCAGGUCGACUCUAGAAAACAUG,binding signal,PUM1 PUF domain R3-LFG,1.87 log2 enrichment (interaction score)
GGCUAGAACUAGUGGAUCCCCCGGCGCCCGGCGGCUCGAGCCCGGGUAAGUGUAAAUGGUCUGCAUGCCGCCGGGCGCCAUGCCUGCAGGUCGACUCUAGAAAACAUG,binding signal,PUM1 PUF domain R1-RVT,3.15 log2 enrichment (interaction score)
GGCUAGAACUAGUGGAUCCCCCGGCGCCCGGCGGCUCGAGCCCGGGUAAGUGUAUAUAGUCUGCAUGCCGCCGGGCGCCAUGCCUGCAGGUCGACUCUAGAAAACAUG,binding signal,PUM1 PUF domain R4-GNC,3.99 log2 enrichment (interaction score)
GGCUAGAACUAGUGGAUCCCCCGGCGCCCGGCGGCUCGAGCCCGGGUAAGUGUAAAUUGUCUGCAUGCCGCCGGGCGCCAUGCCUGCAGGUCGACUCUAGAAAACAUG,binding signal,PUM1 PUF domain R1-SPR,1.48 log2 enrichment (interaction score)
same,binding signal,PUM1 PUF domain R1-RVT,4.35 log2 enrichment (interaction score)
same,binding signal,PUM1 PUF domain R1-KNS,3.86 log2 enrichment (interaction score)
GGCUAGAACUAGUGGAUCCCCCGGCGCCCGGCGGCUCGAGCCCGGGUAAGUCUAAAUAGUCUGCAUGCCGCCGGGCGCCAUGCCUGCAGGUCGACUCUAGAAAACAUG,binding signal,PUM1 PUF domain R7-EHG,5.15 log2 enrichment (interaction score)
